# Reference: PubChem BioAssay AID743441 (Broad Institute, 2014)
# Potency and affinity values are given separately. Active and inactive are the calls of the source.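 How the source made its calls: active means cell toxicity seen as a signal drop, with half-maximal potency at most twice the top valid dose; inconclusive means flat curve with a partial drop, or a poor fit; inactive means the rest, including rises in signal.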
# Assay: ATP-based viability loss in HEK293T cells – cell-based, CellTiter-Glo luminescence, cherry-picked samples, set 4, cytotoxicity control, dose response (AID 743441)
# Conditions: 72 h; series mostly up to 26 µM; activity change, negative = cytotoxicity: at the top concentration
row,SMILES,"activity change, negative = cytotoxicity"
1,C[C@@H]1CCCCO[C@H](CN(C)CC2CC2)[C@H](C)CN([C@@H](C)CO)C(=O)c2cc(NC(=O)Nc3cccc4ccccc34)ccc2O1,12.6 unspecified (inactive)
2,COc1cccc(C(=O)Nc2cc(C)nn2-c2ccccc2)c1OC,14.1 unspecified (inactive)
3,Cc1cc(C)c(C#N)c(N2CCN(c3ccccc3)CC2)n1,-9.92 unspecified (inactive)
4,COc1ccc2[nH]c3c(=O)n(CCCCC(=O)NCCC(C)C)c(=S)[nH]c3c2c1,7.22 unspecified (inactive)
5,Cc1ccc(S(=O)(=O)N2CC[C@H]3[C@H](CO)Nc4ccc(Br)cc4[C@H]32)cc1,23.6 unspecified (inactive)
6,Cc1[nH]c(=S)sc1Cc1ccc(Cl)c(Cl)c1,0.291 unspecified (inactive)
7,COC(=O)c1c(NC(=O)CCC(=O)O)sc(Cc2ccccc2)c1C,9.22 unspecified (inactive)
8,CC[C@H]1OC(=O)[C@H](C)[C@@H](O[C@H]2C[C@@](C)(OC)[C@@H](O)[C@H](C)O2)[C@H](C)[C@@H](O[C@@H]2O[C@H](C)C[C@H](N(C)C)[C@H]2O)[C@](C)(O)C[C@@H](C)[C@@H]2N[C@@H](COCCOC)O[C@H]([C@H]2C)[C@]1(C)O,8.74 unspecified (inactive)
9,O=C(O)c1cc([N+](=O)[O-])ccc1NCc1ccccc1,13.4 unspecified (inactive)
10,CC(CNc1ccc(Cl)cc1)(CNc1ccc(Cl)cc1)[N+](=O)[O-],6.79 unspecified (inactive)
11,Cc1ccc(C)c(NC(=O)CSc2nc3nc(-c4cccs4)cc(C(F)(F)F)c3c(=O)[nH]2)c1,18.9 unspecified (inactive)
12,Cc1noc(C)c1NC(=O)Nc1ccc2c(c1)C(=O)N([C@H](C)CO)C[C@@H](C)[C@@H](CN(C)C(=O)Nc1ccc3c(c1)OCO3)OCCCC[C@@H](C)O2,8.97 unspecified (inactive)
13,COc1ccc(Nc2oc(-c3ccco3)nc2S(=O)(=O)c2ccc(F)cc2)cc1,-2.57 unspecified (inactive)
14,C[C@@H]1CCCCO[C@H](CN(C)C(=O)CCCN(C)C)[C@H](C)CN([C@@H](C)CO)C(=O)c2cc(NC(=O)Nc3cccc4ccccc34)ccc2O1,23.1 unspecified (inactive)
15,CSc1nc(N)nc(SC2C=CCCC2)c1C#N (stereo not drawn),2.53 unspecified (inactive)
16,CCOC(=O)c1c(NC(=O)Cc2cccs2)sc(C)c1C,21 unspecified (inactive)
17,CC1(Cc2ccccc2C#N)C(=O)Nc2cc(-c3ccccc3Cl)ccc21 (stereo not drawn),-13.1 unspecified (inactive)
18,COc1ccc(NC(=O)c2ccc(-c3ccc([N+](=O)[O-])cc3)o2)cc1,8.52 unspecified (inactive)
